# Measured values: PubChem BioAssay AID2435 (The Scripps Research Institute Molecular Screening Center, 2010)
# Among all 320,000 compounds or so, about 1,000 (0.31%) were called active. This excerpt belongs to a sample that is enriched for actives. Unmarked numbers belong to inactive results.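 How the source made its calls: active means activation above the mean of all tested compounds plus 3 SD, cutoff set per screening run (cut at about 20% in these data); inactive means the rest.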
# Target: Oxytocin receptor (Homo sapiens) (UniProt P30559)
# Sequence (P30559 whole entry, looked up): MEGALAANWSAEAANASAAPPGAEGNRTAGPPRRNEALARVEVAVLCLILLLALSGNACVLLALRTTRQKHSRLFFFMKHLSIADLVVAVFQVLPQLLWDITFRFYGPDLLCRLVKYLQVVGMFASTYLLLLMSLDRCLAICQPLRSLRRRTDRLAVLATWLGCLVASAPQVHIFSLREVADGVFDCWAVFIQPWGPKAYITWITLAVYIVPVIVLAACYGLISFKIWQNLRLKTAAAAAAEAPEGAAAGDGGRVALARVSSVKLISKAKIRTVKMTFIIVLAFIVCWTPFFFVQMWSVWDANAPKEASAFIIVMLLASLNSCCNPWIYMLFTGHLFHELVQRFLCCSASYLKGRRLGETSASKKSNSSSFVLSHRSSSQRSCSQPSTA
# Assay: human OXTR agonists, primary screen, fluorescence, CHO-OTR cells, Fluo-8 calcium (AID 2435);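 further: peak over basal fluorescence ratio from a 100 s FLIPR kinetic read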
# Settings: Fluo-8 calcium fluorescence, at 3 µM, hits give high values, normalized: DMSO 0%, oxytocin 100%
row,Structure (SMILES),activation
1,O=C(Cn1c(-c2ccc(Cl)cc2)noc1=O)N1CCN(c2ccccc2F)CC1,2.36%
2,NC(=O)C1CCN(C(=O)c2cn(-c3ccccc3)nc2-c2cccnc2)CC1,1.05%
3,Cc1cc(C)c(S(=O)(=O)N2C=CC(C(F)(F)F)=NCC2)c(C)c1,0.69%
4,O=[N+]([O-])c1ccccc1N/N=C1\CCc2ccccc21,1.32%
5,CCOC(=O)N/N=C1\CC(C)S(=O)(=O)c2ccc(Cl)cc21 (stereo not drawn),-2.06%
6,O=c1c2ccccc2nc2n1C(CSc1ccc(F)cc1)CN2 (stereo not drawn),0.69%
7,O=S(=O)(c1cccc(Cn2nnc(-c3ccc(F)cc3)n2)c1)N1CCOCC1,18.4%
8,Cc1ccc2c(c1)N(CC(=O)N1CCCc3ccccc31)C(=O)C(C)O2 (stereo not drawn),-1.51%
9,FC(F)(F)c1cc(-c2ccco2)nc(NCc2ccc(Cl)cc2)n1,0.65%
10,O=C(Nc1ccc2ccccc2c1)/C(=C/c1cccc(Br)c1)NC(=O)c1ccco1,0.36%
11,CCCC(=O)NC(=S)Nc1ccc(CN2CCOCC2)cc1,1%
12,N#CC1(NC(=O)COC(=O)CCN=C2NS(=O)(=O)c3ccccc32)CCCCC1,0.35%
13,C#CCOCCOCCOCCNc1nc(N2CCN(C(=O)C([C@@H](C)CC)n3cc(C(N)COC(=O)C(F)(F)F)nn3)CC2)nc(N2CCN(C(=O)[C@H](Cc3ccc(O)cc3)n3cc(C(N)[C@H](C)CC)nn3)CC2)n1 (stereo partly drawn),0.32%
14,Cc1ccccc1NC(=O)NCC1CCN(Cc2cccc(Cl)c2)CC1,1.57%
15,Cc1ccc(S(=O)(=O)N(CC(=O)NN=C2CCN(C)CC2)c2ccc(F)cc2)cc1,-1.6%
16,CCCn1nc(C(=O)N2CCCc3ccccc32)c2ccccc2c1=O,-1.8%
17,CCCc1cc(=O)[nH]c(SCC(=O)N2CCN(S(=O)(=O)c3ccc(C)cc3C)CC2)n1,-1.06%
18,C=CCOc1cccc(C2C(C(=O)c3ccc(C)o3)=C(O)C(=O)N2c2nnc(C)s2)c1 (stereo not drawn),47.7% (active)
19,CCc1ccc(-c2nn(-c3ccccc3)cc2CSC(=N)N)cc1,24.2% (active)
20,CC1CCCN(CCCNC(=O)CN2C(=O)COc3ccc(S(=O)(=O)N4CCOCC4)cc32)C1 (stereo not drawn),0.7%

row,Structure (SMILES),activation
1,CCOc1cc(/C=C(\C#N)c2nc(-c3cccs3)c(NC(C)=O)s2)ccc1O,23.4% (active)
2,CCCCCCCCCCOC(=O)Cn1c(COc2ccc(C)cc2)[n+](C)c2ccccc21,-1.93%
3,O=C(CSc1ncnc2sccc12)N1CCN(C(=O)c2cccs2)CC1,1.17%
4,CN(C)CC(O)COc1ccc(C(C)(C)c2ccc(OCC(O)CN(C)C)cc2)cc1 (stereo not drawn),1.29%
5,Cc1c(CCOC(=O)CC23CC4CC(CC(C)(C4)C2)C3)sc[n+]1Cc1ccc([N+](=O)[O-])cc1,-1.22%
6,O=C(Cc1c(F)cccc1Cl)Nc1ncc([N+](=O)[O-])s1,8.99%
7,CCC(C(=O)Nc1ccc2c(c1)OCCO2)c1ccccc1 (stereo not drawn),0.44%
8,CC(=O)c1ccc(NC(=O)c2sc3nc4n(c(=O)c3c2C)CCCCC4)cc1,7.14%
9,Cn1c2ccccc2c(=O)c2c(=O)n(Cc3ccco3)c(COc3ccccc3)nc21,1.8%
10,COc1ccc(C(C#N)N2N=C(C)CC2(C)C)cc1 (stereo not drawn),0.73%
11,Cc1cc(C)cc(OCC(=O)NC(C)c2ccccc2)c1 (stereo not drawn),-2.21%
12,CN(C)CCN(C(=O)C1=COCCO1)c1nc2ccc(Cl)cc2s1,1.72%
13,CN(C)CCCN(C(=O)c1ccc(S(=O)(=O)N2CCCCCC2)cc1)c1nc2cc3c(cc2s1)OCCO3,3.02%
14,Cc1ccc(CNC(=O)c2ccc3c(c2)S(=O)(=O)c2ccccc2C3=O)cc1,-0.21%
15,COc1ccc(NS(=O)(=O)c2ccc(NC(=O)c3ccc(N(C)S(C)(=O)=O)cc3)cc2)cc1,2.34%
16,COc1cc(C(CCN2CCN(c3ccccc3)CC2)c2c(OC)cc(OC)c3ccc(=O)oc23)cc(OC)c1OC (stereo not drawn),22.2% (active)
17,COc1ccc(C(=O)NC(=S)NNC(=O)c2c(-c3ccccc3)noc2C)cc1,46.7% (active)
18,Cc1ccc(O)c(NC(=O)COc2cc(C)ccc2C)c1,0.92%
19,CCc1cccc(CC)c1NC(=O)COc1ccccc1C(=O)c1cc(C#N)c(=O)n(C2CCCCC2)c1,2.32%
20,COCCn1c(=O)[nH]c(=O)c2cc(C(=O)c3cc(OC)ccc3O)cnc21,-0.31%

row,Structure (SMILES),activation
1,CC1=CC(=C(C#N)c2nc3ccccc3s2)C=C(C)N1c1ccc(F)cc1F,0.27%
2,CCCCC(=O)NNC(=S)NC(=O)C(c1ccccc1)c1ccccc1,68.1% (active)
3,O=C(O)CCn1c(O)c(C=C2N=c3ccccc3=N2)sc1=S,0.13%
4,COc1ccc(N2CCC(N3CCN(C)C(CCO)C3)CC2)cc1 (stereo not drawn),-0.23%
5,CCCc1ccc(OCC(=O)NNC(=S)NC(=O)c2ccco2)cc1,31.6% (active)
6,O=C(CCCN1CCc2[nH]c3ccc(F)cc3c2C1)c1ccc(F)cc1,24.7% (active)
7,Brc1ccc(C2=CC(c3ccco3)n3ncnc3N2)cc1 (stereo not drawn),16.4%
8,COC(=O)CSc1nc2ccccc2c(=O)n1Cc1ccccc1,-1.02%
9,CCN(Cc1ccccc1)C(=O)CSc1nc(C)cc2c1C(=O)OC2,1.04%
10,Cc1ccc(C(=O)Cc2nnc(C)s2)cc1,-0.26%
11,COc1ccc(CNC(=O)CCC(=O)Nc2nnc(C(C)C)s2)cc1,-0.01%
12,Cc1nc(CN2CCN(C(=O)CCc3nnc(Cc4c[nH]c5ccccc45)o3)CC2)cs1,-0.27%
13,O=C(O)/C=C/c1ccc(OCCCF)cc1,0.01%
14,CCOC(=O)CC1C(=O)NCCN1c1nc2c(C)cccn2c(=O)c1/C=C1\SC(=S)N(C(C)CC)C1=O (stereo not drawn),23.3% (active)
15,COc1ccc(S(=O)(=O)NCCc2c[nH]c3ccccc23)cc1OC,4.77%
16,c1ccc2c(c1)OCC(CNc1ncnc3nc[nH]c13)O2 (stereo not drawn),80.8% (active)
17,O=C(NCc1cccnc1)C12CC3CC(CC(C3)C1)C2,-0.43%
18,CCN(CC)c1ccc2oc(=O)c(C)nc2c1,38% (active)
